High-throughput results (PubChem BioAssay)
TRHR ag: agonists of human TRH receptor. TRHR cells, calcium flux fluo-8, FDSS agonist mode. actives 0.18% (n = 360,000). P34981. activation, % at 2 µM; in the data active = activation above about 30%; also: 0% is about no effect
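Agonist-mode FDSS calcium read (Ex 480/Em 530, 1 s cycles) in 1536-well TRHR cells with fluo-8 dye, after 10-cycle baseline and 23 nL compound addition; TRH at EC20 (10 nM final) added afterwards for the enhancer phase.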
TRHR PAM: TRH receptor (human) allosteric enhancement | P34981 | TRHR cells, fluo-8 calcium fluorescence, EC20 TRH enhancement | enhancement, % at 2 µM | actives 0.66% (n = 360,000); in the data active = enhancement above about 30%; also: 0% is about no effect
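Enhancer read-out: after compound pinning and an initial kinetic agonist-mode read, an EC20 of TRH (10 nM final) was injected and fluo-8 calcium signal (Ex 480/Em 530) followed at 1 s/cycle for 100 cycles in TRHR-expressing cells.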
MBNL1-CUG inh: inhibitors of human MBNL1 binding to CUG repeat RNA; AID 2675; actives 0.036% (n = 280,000); TR-FRET MBNL1-His/biotin-(CUG)12 binding, 665/545 ratio; Potency, µM (doses to about 57.5 µM), without a hit: top-dose activity change, negative = inhibition, hits mostly inhibitors; active = well fitted inhibition curve with a large enough effect in the signal ratio, with a control signal flat, not every such curve was filed as active; inconclusive = small, poorly fitted or top-dose-only effect, or effect the other way, or a change in a side signal; inactive = no such curve, though single readings can be large or run the other way; the % refers to the signal ratio; also: potency is read from the fitted curve at half-maximal effect; % is scaled to controls: 0 for no effect and ±100 for the full control effect
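Compound titration spanned 92 nM–58 uM against the MBNL1-His/biotin-(CUG)12 complex. After 60 min at room temperature with 5 nM streptavidin-XL665 and 0.055 ng/ul terbium anti-His, ratiometric 665/545 nm emission (Ex 340 nm) normalized to controls.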
IL2 activator: IL-2 activation. IL-2 activation reporter assay, cell-based qHTS; stimulated with anti-CD3/CD4/CD28 beads; in transgenic mouse T cells. activation, % (series mostly up to about 46 µM). actives 0.065% (n = 360,000); in the data active = activation above about 50%; inconclusive = mostly about 30% to 49%; also: 0% is about no effect
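Unstimulated transgenic mouse T cells; 60-min compound exposure; bead-based TCR/CD4/CD28 stimulation; 18 h culture, 37 degrees C; dual fluorescence (EGFP, DsRed) plate cytometry.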
Epigenetic reg: derepresses silenced GFP reporter in murine cells; actives 0.2% (n = 280,000); Potency, µM (top dose mostly 53.9 µM), for inactives: at the top dose GFP activation, actives largely listed as activators; murine LDR cells, GFP reporter derepression, 30 h; also: potency is read from the fitted curve at half-maximal effect; % of control where 0% means no effect; nearly all actives have a fitted effect of over 60% in size
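GFP-positive cell count by laser-scanning cytometry (objects 20–120 um) after 30 h, 37 C compound exposure of murine LDR cells; reporter is CMV-GFP integrated at a silenced locus, inducible by HDAC or DNMT inhibitors.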
CBFb-RUNX1 inh: CBF-beta/RUNX1 interaction disruption; 230,000 tested, under 10 active; AlphaScreen CBFb-His/RUNX1-biotin binding, biochemical; Potency, µM (doses to about 59.8 µM), for inactives: top-dose activity, negative = inhibition, actives largely listed as inhibitors; Q01196+Q13951; also: % of control where 0% means no effect
Target sequence (Q01196 whole entry, looked up): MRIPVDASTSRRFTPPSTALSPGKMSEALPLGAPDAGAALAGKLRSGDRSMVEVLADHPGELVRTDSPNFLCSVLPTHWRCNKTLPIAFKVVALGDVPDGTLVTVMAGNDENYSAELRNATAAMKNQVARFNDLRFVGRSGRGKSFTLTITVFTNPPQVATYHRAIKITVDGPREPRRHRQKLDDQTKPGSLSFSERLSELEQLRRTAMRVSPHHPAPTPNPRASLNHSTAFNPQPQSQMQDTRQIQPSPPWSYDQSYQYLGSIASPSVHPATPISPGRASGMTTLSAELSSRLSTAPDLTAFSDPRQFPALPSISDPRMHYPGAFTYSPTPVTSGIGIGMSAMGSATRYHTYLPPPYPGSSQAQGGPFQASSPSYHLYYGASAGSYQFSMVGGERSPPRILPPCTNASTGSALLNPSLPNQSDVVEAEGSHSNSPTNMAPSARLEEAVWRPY
Target sequence (Q13951 whole entry, looked up): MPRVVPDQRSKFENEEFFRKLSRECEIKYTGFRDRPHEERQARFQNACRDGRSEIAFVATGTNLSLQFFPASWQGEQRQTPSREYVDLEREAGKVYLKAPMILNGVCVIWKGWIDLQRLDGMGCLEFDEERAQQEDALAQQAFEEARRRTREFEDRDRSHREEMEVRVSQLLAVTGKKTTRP
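Room-temperature protein-protein interaction test with 30 nM each of His-tagged CBF-beta and biotinylated RUNX1, 15 min with compound, then 90 min with nickel plus streptavidin beads. Signal read in AlphaScreen mode.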
* = called active by the depositor. Rows were chosen to be rich in hits. Some 0.88% of all compounds tested hit in one or more screens of this group. Unless noted, calls follow the shape of the dose curve; as a rule, active = well fitted curve in the direction sought with a large enough effect; inconclusive = small, poorly fitted or top-dose-only effect, or another doubt; inactive = no such curve, though single readings can be large; an effect the other way counts as inactive or inconclusive.

Screening COc1ccc(-c2nnc(SCC(=O)NC3CCCC3)nc2-c2ccc(OC)c(OC)c2)cc1OC returned TRHR ag -0.1, TRHR PAM 33.4* and Epigenetic reg 0.8%.
For CC(C)(C)OC(=O)Cc1nnc(-c2nc3ccccc3[nH]2)s1 the results were TRHR ag 0.9 and TRHR PAM -0.3.
`COc1ccccc1NS(=O)(=O)c1ccc2[nH]c(=O)[nH]c2c1` gave TRHR ag -2.8, TRHR PAM 7.2, MBNL1-CUG inh -12.3% and IL2 activator 1.6.
Screening CC(=O)c1ccc(N2C(=O)N(Cc3ccccc3C#N)c3ccccc3S2(=O)=O)cc1 returned TRHR ag -0.5, TRHR PAM 4.4 and Epigenetic reg -0.5%.
Screening Cc1ccccc1C1CC(c2ccc(Br)cc2)Nc2nc(N)nn21 (stereo unspecified) returned TRHR ag 1.0, TRHR PAM 40.2*, MBNL1-CUG inh -6.2%, IL2 activator 1.3, Epigenetic reg -1.0% and CBFb-RUNX1 inh -2.6%.
`O=C(c1ccco1)N1CCN(C(c2cccs2)c2sc3ncnn3c2O)CC1` (stereo unspecified) gave TRHR ag 0.4, TRHR PAM 0.8, MBNL1-CUG inh inconclusive, IL2 activator 0.7, Epigenetic reg 1.0% and CBFb-RUNX1 inh -0.4%.
CCOc1ccc(CCNC(=O)CN2CCN(Cc3ccc(Cl)cc3)C2=O)cc1OCC was read as TRHR ag -0.7, TRHR PAM -2.1 and Epigenetic reg -1.0%.
For O=c1cc(-c2ccccc2)nc2n1Cc1ccccc1-2 the results were TRHR ag 0.6, TRHR PAM 31.3*, MBNL1-CUG inh inconclusive, IL2 activator 2.1, Epigenetic reg 1.3% and CBFb-RUNX1 inh 1.3%.
CCCCC1=NN(C(=O)c2ccco2)C(O)(C(F)(F)F)C1 (stereo unspecified) was read as TRHR ag -0.6, TRHR PAM 35.7*, MBNL1-CUG inh 2.0%, IL2 activator -3.2, Epigenetic reg 9.5% and CBFb-RUNX1 inh 7.3%.
CCOc1ccc(C(=O)Nc2cccc(-c3nc4cc(Cl)cc(Cl)c4o3)c2)cc1 was read as TRHR ag -0.5, TRHR PAM 34.9* and Epigenetic reg -0.5%.
Screening Cc1cc(C)n(CC(C)Nc2nc3nonc3nc2N2CCCCC2)n1 (stereo unspecified) returned TRHR ag -0.5, TRHR PAM -5.3, MBNL1-CUG inh 7.1%, IL2 activator -4.4, Epigenetic reg 0.0% and CBFb-RUNX1 inh 6.7%.
`COc1ccc(-c2csc(/C(C#N)=C/Nc3ccc4c(c3)OCCO4)n2)cc1` gave TRHR ag -0.2, TRHR PAM 25.8, MBNL1-CUG inh -5.7%, IL2 activator 1.0, Epigenetic reg 10µM* and CBFb-RUNX1 inh 2.8%.
O=C(N/N=C/c1ccc(Cl)cc1Cl)c1cccc(N2CCCC2=O)c1 was read as TRHR ag -0.1, TRHR PAM 30.1*, MBNL1-CUG inh 11.1% and IL2 activator -3.1.
For COc1ccc(-c2cn[nH]c2C)cc1 the results were TRHR ag -1.2, TRHR PAM 30.8*, MBNL1-CUG inh -15.5%, IL2 activator -2.8, Epigenetic reg 0.1% and CBFb-RUNX1 inh -4.2%.
`Cc1cc(C)n(C(=O)CNC(=O)c2cccs2)n1` gave TRHR ag 0.2, TRHR PAM 37.2*, MBNL1-CUG inh -1.8%, IL2 activator -1.8, Epigenetic reg 0.0% and CBFb-RUNX1 inh 5.0%.
O=C1C2C(c3ccccc3)C=CC(c3ccccc3)C2C(=O)N1C1CCCCC1 (stereo unspecified) was read as TRHR ag -0.4, TRHR PAM 35.3*, MBNL1-CUG inh -0.1%, IL2 activator -0.6, Epigenetic reg -2.2% and CBFb-RUNX1 inh 0.4%.
`Cc1ccc(-n2nc(C(=O)N3CCN(c4cccc(C(F)(F)F)c4)CC3)c3c4ccccc4n(C)c3c2=O)cc1` gave TRHR ag 0.7, TRHR PAM 1.6 and Epigenetic reg 0.5%.
Screening O=C(O)C1(Nc2ccccc2Cl)CCCC1 returned IL2 activator -0.1.
Screening COc1cnc(-c2ccccn2)nc1Sc1ccc(C)cc1 returned TRHR ag -0.4, TRHR PAM 4.7, IL2 activator 1.4, Epigenetic reg 5.3% and CBFb-RUNX1 inh inconclusive.
`CCN1CCN(C(c2ccccc2Cl)c2sc3nc(-c4ccco4)nn3c2O)CC1` (stereo unspecified) gave TRHR ag -1.2, TRHR PAM 3.5 and Epigenetic reg -0.5%.
For CN1CCN(/C(=N\O)c2nonc2N)CC1 the results were TRHR ag -0.4, TRHR PAM -8.2, MBNL1-CUG inh 2.7%, IL2 activator 1.9, Epigenetic reg -0.7% and CBFb-RUNX1 inh 1.7%.
Screening N#C/C(=C/c1ccc(N2CCCCCC2)o1)c1ccc(Cl)cc1 returned TRHR ag 0.7, TRHR PAM -1.8, MBNL1-CUG inh -15.9%, IL2 activator -0.3, Epigenetic reg 7.08µM* and CBFb-RUNX1 inh -4.9%.
For CCOC(=O)N1CCc2c(sc3c2c(=O)n(-c2ccc(F)cc2)c(=O)n3CC(=O)c2ccc(Cl)cc2)C1 the results were TRHR ag 3.3, TRHR PAM -1.5 and Epigenetic reg 15.8µM*.
For CC(=O)Nc1ccc(N=Cc2c(O)c(C(=O)Nc3ccccc3)cc3ccccc23)cc1 the results were TRHR ag 108.7*, TRHR PAM -0.6, MBNL1-CUG inh 6.8%, IL2 activator -3.8, Epigenetic reg 3.9% and CBFb-RUNX1 inh -9.2%.
`O=C(c1c(F)c(F)c(F)c(F)c1F)N1CCN(c2cccc(C(F)(F)F)c2)CC1` gave TRHR ag -0.1, TRHR PAM 30.7*, MBNL1-CUG inh 3.4%, IL2 activator 1.3, Epigenetic reg -1.0% and CBFb-RUNX1 inh 5.9%.
For CN(C)c1ccc(/C=N/NC(=O)c2cnc3ccccc3c2)cc1 the results were TRHR ag -0.7, TRHR PAM 4.0, MBNL1-CUG inh 3.1%, IL2 activator 170.2*, Epigenetic reg inconclusive and CBFb-RUNX1 inh 8.1%.
For COc1ccccc1Oc1coc2c(CN3CCOCC3)c(O)ccc2c1=O the results were TRHR ag -0.1, TRHR PAM 36.8*, MBNL1-CUG inh -8.1%, IL2 activator -0.4, Epigenetic reg -0.1% and CBFb-RUNX1 inh 1.5%.
Screening COc1ccc(C(=O)Oc2c(Sc3ccc(C)cc3)c(C)nn2C(C)(C)C)c(OC)c1 returned TRHR ag 1.2, TRHR PAM -7.7 and Epigenetic reg -3.8%.
For COc1ccc(NS(=O)(=O)c2ccc(N3CCCC3)c(NC(=S)Nc3cccc(C)c3C)c2)cc1 the results were TRHR ag -0.3, TRHR PAM -9.1, IL2 activator 2.9, Epigenetic reg -1.1% and CBFb-RUNX1 inh -22.9%.
Screening CCN1CCN(Cc2c(O)ccc3c(C)c(-c4ccccc4)c(=O)oc23)CC1 returned TRHR ag -0.5, TRHR PAM 0.9 and Epigenetic reg 7.0%.
